Assay outcomes as filed in PubChem.
HepG2 viability: qHTS for Inhibitors of TGF-b: Cytotox Counterscreen; Potency, µM (top dose mostly 46.1 µM), without a hit: at the highest dose activity change, negative = cytotoxicity, hits mostly cytotoxic; AID 588856, 2011; 410,000 compounds, 0.76% hits; HepG2 CAGA-GFP viability, ATP luminescence, 18 h
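HepG2 CAGA-GFP cells (1000/well, DMEM with 1% FBS) received compound, then TGF-beta at 500 pg/mL final, and were incubated 18 hours at 37 degrees C. Viability was read by CellTiter-Glo luminescence. Media-only wells were set as complete cell-killing and DMSO as no toxicity.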
HT1080 IDH1KD tx: qHTS for induction of synthetic lethality in tumor cells producing 2HG: qHTS for the HT-1080-IDH1KD cell line; HT-1080 IDH1 knockdown viability, ATP luminescence, 48 h; Potency, µM (top dose mostly 46.1 µM), for the others: at the top dose activity, negative = toxicity, most hits filed as cytotoxic; 360,000 compounds, 2% hits;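 also: 0% = DMSO wells and -100% = cell-free medium wells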
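Knockdown cells (IDH1KD HT-1080) received compounds 2 h after plating at 750 cells/well and were kept 48 h at 37 °C in 5% FBS RPMI. A CellTiter-Glo luminescence read gave % activity for curve fitting.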
TGFb inhibitor: qHTS for Inhibitors of TGF-b; AID 588855, 2011; Potency, µM (highest dose often 46.1 µM), inactives show top-dose activity, negative = inhibition, hits mostly inhibitors; 410,000 compounds, 1.2% hits; HepG2 CAGA-GFP TGF-b/SMAD3 reporter, GFP fluorescence, 18 h; TGF-beta stimulated, 500 pg/mL final; also: % is scaled to controls: 0 for no effect and ±100 for the full control effect; nearly all actives have a fitted effect of over 65% in size
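Per well, imaged GFP fluorescence of HEPG2 CAGA-GFP cells gives the signal; cells get compound, then TGF-beta (500 pg/mL final), 18 h at 37 degrees C; %Activity versus -TGF-beta and +DMSO controls.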
ATXN viability: Viability Counterscreen for Primary qHTS for Inhibitors of ATXN expression | S2 cells (HEK-293 line with an ATXN2-luciferase reporter) viability, CellTiter-Fluor protease fluorescence, 24 h | Potency, µM (titrated, usually from 56.7 µM), most hits filed as cytotoxic | 400,000 compounds, 0.49% hits | AID 651635, 2014; also: nearly all actives have a fitted effect of over 40% in size
HT1080NT lethal: qHTS for induction of synthetic lethality in tumor cells producing 2HG: qHTS for the HT-1080-NT fibrosarcoma cell line; HT-1080-NT fibrosarcoma viability, CellTiter-Glo ATP luminescence, 48 h; Potency, µM (titrated, usually from 46.1 µM), for inactives: at the top dose activity, negative = less viability, most hits filed as cytotoxic; 360,000 compounds, 1.6% hits;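 also: NT is the 2HG producing partner of a matched IDH1 knockdown line; 0% = DMSO-treated cells and -100% = media-only wells without cells; nearly all actives have a fitted effect of over 55% in size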
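Compounds were tested in concentration-response format on HT-1080-NT cells for 48 hours at 37 degrees C. Cell viability came from CellTiter-Glo luminescence; curves were classified by r2, response magnitude and activity.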
ATXN2 expr inh: Primary qHTS for Inhibitors of ATXN expression; Potency, µM (titrated, usually from 57 µM), for inactives: at the highest dose activity change, negative = inhibition, hits mostly inhibitors; AID 1745845, 2022; HEK-293 ATXN2-luciferase reporter, luminescence, 24 h; 360,000 compounds, 0.72% hits; also: % is scaled to controls: 0 for no effect and ±100 for the full control effect; nearly all actives have a fitted effect of over 55% in size
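qHTS (up to 57 uM final) was run with 24 h compound exposure of reporter cells at 37 °C. Each well was multiplexed: SteadyGlo luminescence measured ATXN2-luciferase expression after a fluorogenic Gly-Phe-AFC viability readout (25 uM final).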
Active calls of the source: *; i = inactive; ? = inconclusive; / = no result given; ! = not confirmed by another sample; [ ] = another dose, or the depositor's remark. Compounds with a hit are over-represented: about 3.9% of the library has one in this group of screens. Calls follow the shape of the dose curve; as a rule, active = well fitted curve in the direction sought with a large enough effect; inconclusive = small, poorly fitted or top-dose-only effect, or another doubt; inactive = no such curve, though single readings can be large; an effect the other way counts as inactive or inconclusive. Potency is read from the fitted curve at half-maximal effect.

SMILES | HepG2 viability | HT1080 IDH1KD tx | TGFb inhibitor | ATXN viability | HT1080NT lethal | ATXN2 expr inh
Cn1nnnc1SCC1=C(C(=O)O)N2C(=O)[C@@H](NC(=O)[C@H](OC=O)c3ccccc3)[C@H]2SC1 | / | / | / | i | / | /
CCCCCCCCn1cnc2c(N)c(C)c(C)cc21 | 20µM* | ? | ? | i | ? | -35%
CCN(c1ccc(C)cc1C)S(=O)(=O)c1nnc(NC(=O)c2ccccc2OC)s1 | -34% | / | -1% | / | / | /
CCOC(=O)c1c(C)n(-c2ccc(OC)cc2)c2ccc(O)c(CN(C)C)c12 | -42% | 21µM* | ? | ? | ? | ?
Cc1ccc(S/C=C\C(=O)c2ccccc2)cc1 | -9% | 13µM* | ? | 22µM* | 22µM* | ?
CCOc1ccccc1CNC(=O)c1ccc2c(c1)nc1n2CCCCC1 | -31% | / | 6% | / | / | /
CCCCNC(=O)c1ccc2c(OCC)n(CCCC)nc2c1 | 0% | 9% | 2% | i | 0% | 1%
O=C(Nc1ccc2c(c1)OCO2)C1Cc2c(-c3ccc4c(c3)OCO4)ccnc2O1 (configuration not stated) | -42% | 4.1µM* | ? | ? | ? | ?
Cc1c(C(=O)O)c(O)cc2c1C(=O)c1c(O)c([C@@H]3O[C@H](CO)[C@@H](O)[C@H](O)[C@H]3O)c(O)c(O)c1C2=O | -9% | -21% | -19% | 18µM* | -30% | 0%
Cn1c(-c2ccccn2)[n+](C)c2ccccc21 | -17% | -3% | -12% | i | 8% | -20%[11.3 µM]
CC(C)C[C@H](NC(=O)c1[nH]cnc1C(=O)N[C@@H](C)c1ccccc1)C(=O)OC(C)(C)C | -59% | ? | ? | 25µM* | ? | ?
CN(C)CCCC1Sc2ccccc2Sc2ccccc21 (configuration not stated) | -41% | ? | ? | ? | 23µM* | -32%
COc1ccc(-n2c(C)cc(C3=NNC(=NC4CC4)SC3)c2C)cc1 | -47% | 21µM* | ? | i | 23µM* | 7%
COc1cccc(Oc2ccc(C(F)(F)F)cc2NC(=O)CN2C(=O)NC3(CCCC3)C2=O)c1 | 13µM* | -22% | 18µM* | ? | ? | -36%
Cc1cccc(C)c1NC(=O)CN(C)C(=O)c1cccc(S(=O)(=O)N2CCN(c3ccc(F)cc3)CC2)c1 | -21% | -25% | 0% | i | ? | ?
CN(C)CC/C=C1/c2ccccc2CSc2ccccc21 | / | / | / | i | / | /
CC(C)C[C@H](NC(=O)c1[nH]cnc1C(=O)Nc1ccc(CNC(=O)OC(C)(C)C)cc1)C(=O)OCc1ccccc1 | -42% | -24% | ? | ? | ? | 28µM*
Cc1ccc(NS(=O)(=O)c2cc3c4c(cccc4c2)C(=O)NC3=O)cc1C | -35% | 5.2µM* | ? | i | 7.3µM* | ?
COc1ccc(/C=c2\[nH]c(=O)/c(=C/c3ccc(OC)cc3)[nH]c2=O)cc1 | -31% | / | ? | / | / | /
COc1ccc(/C=C/C(=O)Nc2ccc(OC)nc2)cc1 | -24% | -14% | 1% | ? | -3% | -12%
O=C(CN1CCCN(S(=O)(=O)c2ccc(Br)s2)CC1)Nc1ccc(Cl)cc1 | -41% | 18µM* | 5% | i | ? | ?
OC1(c2cccc(C(F)(F)F)c2)CCN(c2ncnc3c2[nH]c2ccc(F)cc23)CC1 | 20µM* | 18µM* | ? | i | 23µM* | 6%
COc1cc(OC)c(OC)cc1/C=C/c1cc[n+](C)c2ccccc12 | -1% | / | -5% | / | / | /
CCN(CC)C(=S)NC(=O)c1cc(OC)c(OC)c(OC)c1 | 8% | -11% | -1% | i | 23µM* | -3%
CCCCN(C)c1c(C)nc2ccc(C(=O)NC3CCN(C)CC3)cn12 | -10% | -8% | 11% | i | ? | -4%
SMILES | HepG2 viability | HT1080 IDH1KD tx | TGFb inhibitor | ATXN viability | HT1080NT lethal | ATXN2 expr inh
CCC1CN(C(=O)Nc2cccc3c2CCCC3)c2ccccc2O1 (configuration not stated) | -40% | / | ? | / | / | /
CC(C)(C)c1ccc(-c2nc(-c3ccncc3)no2)cc1 | 10µM* | ? | 16µM* | i | -4% | 7%
CN1CCN(c2ccc(Cl)cc2NC(=O)/C=C/c2cccc(F)c2)CC1 | -67% | 21µM* | ? | ? | 12µM* | ?
COc1ccc(NC(=O)c2cc3c(=O)n(Cc4cccnc4)ccc3nc2C)c(OC)c1 | 1% | / | 4% | i | / | 3%
COc1ccc2cc(Br)ccc2c1CC(=O)NC1CC(C)(C)NC(C)(C)C1 | -90% | 16µM* | -60% | i | ? | ?
Cc1cccc(Nc2nc(N)c([N+](=O)[O-])c(N3CCC(C)CC3)n2)c1 | -74% | ? | 14µM* | i | ? | -6%
CN(CC1COCCO1)C(=O)c1cnn(-c2nccc(-c3ccccc3C(F)(F)F)n2)c1C1CC1 (configuration not stated) | / | / | / | i | / | /
CC(=NNC(=S)N1CCC1)c1ccccn1 | -28% | ? | ? | ? | -24% | 0.034µM*!
O=C1CCCC/C1=N\Nc1ccc(OCc2ccccc2)cc1 | 0% | 5.2µM* | 2% | i | ? | -12%
CN(c1ccc(C(=O)Nc2cccc(O)c2)cc1)S(=O)(=O)c1ccccc1 | 2% | 0% | 3% | ? | -10% | 7%
COc1cccc(-c2nc(-c3ccccn3)no2)c1 | 10µM* | ? | 6% | i | ? | ?
CCOC(=O)CS(=O)(=O)c1nc(-c2ccccc2)cc(C(F)(F)F)n1 | -90% | 6.5µM* | ? | i | 9.2µM* | -32%
CCn1c(C)nc2cc(-c3nc4n(n3)Cc3ccccc3-4)ccc21 | 1.3µM* | 1.8µM* | -11% | i | 2.1µM* | 0.4µM*
CCc1ccccc1NC(=O)Cn1c(=O)n(-c2ccc(C)c(C)c2)c(=O)c2oc3ccccc3c21 | -24% | / | -15% | / | / | /
O=C(Oc1cc(=O)oc2ccccc12)c1ccccc1 | 0% | 16µM* | -2% | i | 16µM* | -9%
CSc1nnc(CCNC(=O)/C=C/c2cccc(F)c2)n1-c1ccc(F)cc1 | / | / | / | i | / | /
